Source: PubChem (National Center for Advancing Translational Sciences (NCATS))
EPAC1 antag = blocks human EPAC1 exchange factor | O95398 | AID 720709 | EPAC1 GEF assay, Rap1b-BODIPY-GDP exchange fluorescence | Potency, µM (top dose mostly 115 µM), usual class: inhibitors | actives 0.14% (n = 360,000); also: nearly all actives have a fitted effect of over 50% in size
ERG-DNA inh = inhibitors of human ERG Ets domain-DNA interaction. P11308. fluorescence polarization, His-ERG Ets domain / labelled DNA. Potency, µM (titrated, usually from 76.9 µM), actives largely listed as inhibitors. actives 0.028% (n = 370,000); active = well fitted inhibition curve with a large enough effect in the polarisation, with a control signal flat; inconclusive = small, poorly fitted or top-dose-only effect, or effect the other way, or a change in a side signal; inactive = no such curve, though single readings can be large or run the other way; the % refers to the polarisation;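 also: polarization taken with two DNA probes labelled with fluorescein and Texas red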
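His-tagged ERG Ets domain (1 uM in the protein solution; 300mM KCl, 50mM Tris-HCl, 1mM EDTA, 1mM DTT, pH 7.5) received compound, then a probe mix of 5 nM fluorescein-DNA and 100nM Texas-615-DNA. Fluorescence polarization was read for both dyes.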
EPAC2 ag = agonists of human EPAC2 (RAPGEF4) | Q8WZA2 | EPAC2 activation, biochemical qHTS; response scale: 100% = 6.5 mM cAMP response | Potency, µM (titrated, usually from 154 µM), hits mostly activators | actives 0.079% (n = 360,000); also: nearly all actives have a fitted effect of over 50% in size
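Setup: EPAC2 100 nM, labeled Rap1B complex 250 nM, free GDP 50 uM. Compound titrations pinned in, brief spin, 5 min room temperature incubation. Kinetic fluorescence read over 30 min, normalized to 6.5 mM cAMP.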
EPAC1 agonist = EPAC1 (human) agonism | O95398 | actives 0.073% (n = 360,000) | Potency, µM (top dose mostly 154 µM), actives largely listed as activators | EPAC1 agonist qHTS, biochemical assay; response scale: 100% = response to 6.5 mM cAMP; also: nearly all actives have a fitted effect of over 60% in size
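Multi-concentration qHTS readout: loss of Rap1B-bound BODIPY-GDP fluorescence driven by 100 nM EPAC1 with excess GDP (50 uM), monitored kinetically at room temperature; agonist response expressed relative to 6.5 mM cAMP.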
EPAC2 antag = blocks human EPAC2 exchange factor. AID 720708. Q8WZA2. actives 0.18% (n = 360,000). EPAC2 GEF exchange of Rap1B-BODIPY-GDP, fluorescence. Potency, µM (top dose mostly 114 µM), usual class: inhibitors; also: nearly all actives have a fitted effect of over 45% in size
TDP1 block = blocks human tyrosyl-DNA phosphodiesterase 1. Q9NUW8. recombinant TDP1, AlphaScreen DNA substrate cleavage. Potency, µM (top dose mostly 130 µM), hits mostly inhibitors. actives 0.28% (n = 350,000). AID 485290; also: nearly all actives have a fitted effect of over 40% in size
Target sequence (Q9NUW8 whole entry, looked up): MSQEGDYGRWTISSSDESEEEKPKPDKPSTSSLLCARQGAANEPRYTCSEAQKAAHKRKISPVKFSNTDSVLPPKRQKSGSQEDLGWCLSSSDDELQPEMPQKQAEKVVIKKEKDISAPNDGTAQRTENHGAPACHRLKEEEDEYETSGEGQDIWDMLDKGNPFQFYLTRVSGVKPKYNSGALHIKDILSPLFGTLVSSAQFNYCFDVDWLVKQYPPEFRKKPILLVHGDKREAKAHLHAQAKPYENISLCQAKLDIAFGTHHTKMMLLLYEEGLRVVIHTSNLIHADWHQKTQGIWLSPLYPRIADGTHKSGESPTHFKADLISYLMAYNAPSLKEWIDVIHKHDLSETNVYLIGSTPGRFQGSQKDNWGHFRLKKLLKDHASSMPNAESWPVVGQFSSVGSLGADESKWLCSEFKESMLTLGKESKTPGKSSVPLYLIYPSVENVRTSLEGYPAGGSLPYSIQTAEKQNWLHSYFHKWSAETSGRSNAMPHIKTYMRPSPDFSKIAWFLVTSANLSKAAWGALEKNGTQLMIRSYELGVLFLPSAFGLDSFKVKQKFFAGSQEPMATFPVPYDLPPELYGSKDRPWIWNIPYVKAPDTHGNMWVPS
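Recombinant E. coli-expressed Tdp1 (1 nM) preincubated with compound 15 min at RT, then 5'-biotin/3'-phosphotyrosine-FITC DNA substrate (15 nM) added for 5 min. AlphaScreen beads (10 ug/ml) added, 10 min RT; tyrosine-FITC cleavage read as signal loss.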
Numbers stand for hits; . = inactive; ? = inconclusive; / = no result shown; ! = a repeat was not active; [ ] = remark or other dose. This is a sample that favours compounds with a hit; in the whole collection about 0.54% have one here. Unless noted, calls follow the shape of the dose curve; as a rule, active = well fitted curve in the direction sought with a large enough effect; inconclusive = small, poorly fitted or top-dose-only effect, or another doubt; inactive = no such curve, though single readings can be large; an effect the other way counts as inactive or inconclusive.

SMILES	EPAC1 antag	ERG-DNA inh	EPAC2 ag	EPAC1 agonist	EPAC2 antag	TDP1 block
CCCN1CNc2c(c(=O)[nH]c(=S)n2CCc2cc(C)ccc2C)C1	/	/	/	/	/	.
O=C1OC(c2ccc(O)cc2)(c2ccc(O)cc2)c2ccccc21	.	.	.	.	?	.
N[C@@H](Cc1cc(I)c(Oc2ccc(O)c(I)c2)c(I)c1)C(=O)O	50µM!	.	.	.	?	.
O=C1CSC(c2ccc(Cl)cc2Cl)N1c1ccccn1 (configuration not stated)	.	.	.	.	18µM	.
CCNc1nc(NCC)nc(-n2cc(C(=O)c3cc(Cl)ccc3O)cn2)n1	/	/	/	/	/	.
COc1ccc(/C=N/NC(=O)c2[nH]c3ccc(Br)cc3c2-c2ccccc2)cc1	.	.	.	.	.	.
O=C(O)c1cc2c(s1)-c1ccccc1OC2	.	.	.	.	.	.
CC(=O)Nc1ccc(C=NNc2ccc([N+](=O)[O-])cc2S(=O)(=O)Nc2ccccc2C(=O)O)cc1	?	.	.	.	?	.
S=c1[nH]nc(-c2cc(-c3ccco3)[nH]n2)n1-c1ccccc1Cl	.	.	.	.	.	3.55µM
COc1cccc(S(=O)(=O)N2CCN(c3nc(-c4cccs4)nc4ccccc34)CC2)c1	/	/	/	/	/	.
O=C(O)c1ccc(-c2ccc3cc(C45CC6CC(CC(C6)C4)C5)c(O)cc3c2)cc1	/	/	/	/	/	.
CCCN1C(=O)c2ccccc2NC1c1ccc(OC)c(COc2ccc([N+](=O)[O-])cc2)c1 (configuration not stated)	/	/	/	/	/	.
O=C1NC(=S)S/C1=C\C=C\c1ccc([N+](=O)[O-])o1	56.2µM	.	.	.	50.1µM	/
CC1CCc2c(sc3nc(SCC(=O)O)n(-c4ccccc4)c(=O)c23)C1 (configuration not stated)	89µM	.	.	?	.	.
COc1ccc(CCn2c3c(c(=O)[nH]c2=S)CN(CC(C)C)CN3)cc1OC	/	/	/	/	/	.
CCc1nc2c(OCc3cccc(Cl)c3)cccn2c1N(C)C(C)=O	.	/	20µM	.	.	/
C#C[C@]1(O)CC[C@H]2C3CCC4=Cc5oncc5CC4(C)C3CCC21C (some centres not stated)	/	/	/	/	/	.
Cc1cccc(-n2c3nc(=O)[nH]c(=O)c-3cc3cc([N+](=O)[O-])ccc32)c1	.	.	.	.	.	.
C=Cc1cc(F)c(S(=O)(=O)N2CCN(S(=O)(=O)c3ccc4c(c3)OCCO4)CC2)cc1F	/	/	/	/	/	.
COc1ccc2nc(N3C(=O)C(O)=C(C(=O)c4ccco4)C3c3ccc(OC)c(OC)c3)sc2c1 (configuration not stated)	.	/	.	.	.	/
O=C(COc1ccccc1Cl)Nc1cccc(S(=O)(=O)NC2=NCCCCC2)c1	.	.	.	126µM	.	.
O=C1c2cccc3c(O)ccc(c23)C(=O)N1c1ccc(Cl)cc1	.	.	112µM	100µM	.	/
O=c1[nH][nH]c(C(F)(F)F)c1C=Nc1ccccc1	.	.	.	.	.	.
CC(=O)c1ccc(NC(=O)CSc2nnc(-c3ccco3)c(-c3ccco3)n2)cc1	50.1µM	.	.	.	.	.
CC(C)(Sc1ccc(CCN(CCCCC2CCCCC2)C(=O)NC2CCCCC2)cc1)C(=O)O	.	.	.	.	56µM	.
SMILES	EPAC1 antag	ERG-DNA inh	EPAC2 ag	EPAC1 agonist	EPAC2 antag	TDP1 block
Cc1cc2c(s1)c1cnn(Cc3ccccc3F)c(=O)c1n2C(C)C	/	/	/	/	/	.
O=C(OCc1ccccc1)c1ccccc1O	.	.	.	.	.	79µM
O=S(=O)(O)c1cc(O)c2c(O)c(N=Nc3cc(Cl)ccc3O)c(S(=O)(=O)O)cc2c1	?	.	.	.	28µM	/
N[C@@H](COC(c1cccc(F)c1)c1ccccc1OCc1ccccc1)C(=O)O (some centres not stated)	/	/	/	/	/	.
CCCN1C(=O)c2ccccc2NC1c1ccc(OC)cc1OC (configuration not stated)	.	/	.	.	32µM	.
CCC(Sc1ncnc2c1nnn2-c1ccc(F)cc1)C(=O)OC (configuration not stated)	.	.	.	.	.	.
O=C1C2C3CCCC3=C3CCCC3C2C(=O)N1c1ccccc1Cl (configuration not stated)	/	/	/	/	/	.
NC(Cc1cc(I)c(Oc2ccc(O)c(I)c2)c(I)c1)C(=O)O (configuration not stated)	/	/	/	/	/	.
O=C(O)c1cc(F)c(S(=O)(=O)N2CCN(S(=O)(=O)c3ccc4c(c3)OCCO4)CC2)cc1F	/	/	/	/	/	.
CC(C)(C)N1CC(c2nc3ccccc3n2CCOc2ccccc2)CC1=O (configuration not stated)	.	.	10µM	.	.	.
CCN1CCN(C2=CC3=CC(=C(C#N)C#N)CCC3CC2)CC1 (configuration not stated)	.	.	25µM	50µM	.	.
O=C(N/N=C/c1ccc(Br)s1)c1ccco1	.	.	.	.	.	.
Oc1ccc(N=Cc2ccc(-c3cccs3)s2)cc1	32µM	?	.	.	?	.
Cc1nc(C(C)Nc2ncnc3ccc(-c4ccc5c(c4)OCO5)cc23)cs1 (configuration not stated)	/	/	/	/	/	.
Cc1ccc(/C=N/c2sc3c(c2C#N)CCCCC3)o1	.	.	.	.	.	.
Cc1ccc2nc3sc(C(=O)Nc4ccc(F)cc4)cc3cc2c1	/	.	/	/	/	10µM
Cc1cccc2c(N=NC(=O)c3ccc(NS(=O)(=O)c4cccs4)cc3)c(O)[nH]c12	.	.	.	.	.	50µM
COc1cccc(C2c3c(ncn(-c4ccccc4C#N)c3=N)Oc3ccc4ccccc4c32)c1 (configuration not stated)	/	/	/	/	/	.
CC(=O)Nc1ccc(C=NNc2ccc(S(=O)(=O)Nc3ccccc3C(=O)O)cc2[N+](=O)[O-])cc1	79.4µM	.	.	.	50.1µM	.
O=C(Nc1ccc2nc(SCC(=O)N3CCCC3)sc2c1)c1ccccc1	/	.	/	/	/	.
O=C(CN1C(=O)N/C(=C\c2ccccc2OCc2ccc(C(=O)O)cc2)C1=O)Nc1ccc(F)cc1	?	.	.	.	.	.[0.0935 µM]
Cc1cc2c(s1)c1cnn(Cc3ccc(C(C)C)cc3)c(=O)c1n2C	/	/	/	/	/	.
CN(Cc1ccc(F)cc1)C(=O)c1cccc(NS(=O)(=O)c2ccccc2)c1	.	.	.	.	.	.
N#Cc1c(/N=C/c2ccco2)sc2c1CCC2	.	.	10µM	.	.	.
O=S(=O)(c1ccc2c(c1)OCCO2)C1CCN(S(=O)(=O)c2c(F)cccc2F)CC1	/	/	/	/	/	.
O=C(CSc1ccc(-c2ccco2)nn1)c1cccc([N+](=O)[O-])c1	20µM	.	.	.	.	.
